A short description of test [1]: qHTS assay to identify small molecule antagonists of the progesterone receptor (PR) signaling pathway - cell viability counter screen (AID 1346798). Further: nearly all actives have a fitted effect of over 50% in size. The note with it: PR-UAS-bla HEK293T viability, CellTiter-Glo luminescence, 16 h; series mostly up to 92.4 µM. The method, boiled down: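 ATP content as viability readout: CellTiter-Glo luminescence, 30 min room temperature, in PR-UAS-bla HEK293T cells after 16 hr compound/R5020 treatment at 37C and 5% CO2.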
(In general: Quantitative high-throughput screening tests each substance at several concentrations.)

Test [2] in a line: qHTS assay to identify small molecule agonists of the progesterone receptor (PR) signaling pathway - cell viability counter screen (AID 1346799; calls by dose curve; further: nearly all actives have a fitted effect of over 45% in size). The following applies: PR-UAS-bla HEK293T viability, CellTiter-Glo luminescence, 16 h; series mostly up to 92.4 µM. A digest of the protocol:
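Cytotoxicity in PR-bla HEK293T cells: 16 h compound, 37C; CellTiter-Glo added post-FRET read; luminescence after 30 min RT.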

Test [3] can be described thus: qHTS assay to identify small molecule antagonists of the TGF-beta/Smad signaling pathway - cell viability counter screen (AID 1346824). Further: nearly all actives have a fitted effect of over 50% in size. The note with it: SBE-bla HEK293T viability, CellTiter-Glo luminescence; series mostly up to 76.8 µM. The method, boiled down: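 SBE-bla HEK 293T cells were plated overnight at 37 C, then given compounds in DMSO plus TGF-beta1 (added as 0.25 ng/mL solution) for 5 hr. After the bla read, CellTiter-Glo was added to the same wells and luminescence read after 30 min at room temperature.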

A short description of test [4]: qHTS assay to identify small molecule agonists of the TGF-beta/Smad signaling pathway - cell viability counter screen (AID 1346829). Further: top concentration of the series differs between compounds; nearly all actives have a fitted effect of over 45% in size. The note with it: SBE-bla HEK293T viability, CellTiter-Glo luminescence, 5 h; series mostly up to 76.8 µM. A digest of the protocol: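 HEK 293T SBE-bla line, 5 hr compound exposure at 37 C, multiplexed CellTiter-Glo viability read by luminescence.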

Test [5] in a line: qHTS assay to identify small molecule agonists of the TGF-beta/Smad signaling pathway (AID 1346859; active means well fitted activation curve with a large enough effect in the signal ratio in the repeat runs, not every such curve was filed as active; the % refers to the signal ratio). The following applies: SBE-bla HEK293T, TGF-beta/Smad beta-lactamase reporter, 5 h; series mostly up to 76.8 µM. A digest of the protocol:
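Stable Smad binding element-beta-lactamase HEK 293T cells; 5 hr compound exposure at 37 C under 5% CO2; 2 hr room-temperature substrate step; fluorescence excited at 405 nm, collected at 460 nm and 530 nm.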

A short description of test [6]: Caspase-3/7 induction in HepG2 cells by small molecules, qHTS assay (AID 1346978). Further: nearly all actives have a fitted effect of over 15% in size. The note with it: HepG2 caspase-3/7 activation, Caspase-Glo luminescence, 17 h; series mostly up to 92.4 µM. A digest of the protocol: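 Wild-type HepG2 cells (2,000/well) were settled 5 h at 37 C, 5% CO2, then exposed to compounds in DMSO for 17 h. Caspase-3/7 activity was read by luminescence 30 min after adding Caspase-Glo 3/7 reagent at room temperature.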

Test [7] in a line: Caspase-3/7 induction in HepG2 cells by small molecules, qHTS cell viability counter screen (AID 1346981). Further: nearly all actives have a fitted effect of over 30% in size. Further: potency means the concentration at half of the fitted maximal effect. The note with it: CellTiter-Fluor fluorescence, 17 h; series mostly up to 92.4 µM. The method, boiled down: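 Steps: seed 2,000 HepG2 cells per well; incubate 5 hr at 37 C; pin-add compounds in DMSO; incubate 16 hr; add CellTiter-Fluor; after 1 hr at 37 C and 5% CO2, read fluorescence.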

For test [8], the target named is Nuclear receptor subfamily 1 group I member 2 (Homo sapiens) (UniProt O75469). Description: Human pregnane X receptor (PXR) small molecule agonists, qHTS assay (AID 1346982). Further: nearly all actives have a fitted effect of over 35% in size. Further: potency means the concentration at half of the fitted maximal effect. The note with it: PXR-Luc HepG2, CYP3A4 luciferase reporter, 24 h; series mostly up to 92.4 µM. The method, boiled down:
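Agonist mode qHTS: PXR-Luc HepG2 cells plated 5 hr before DMSO-dissolved compounds were pinned in, cultured 24 hr at 37 C, 5% CO2; ONE-Glo luminescence readout.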

The target of test [9] is Cytochrome P450 2D6 (Homo sapiens) (UniProt P10635). Description: Cytochrome P450 Family 2 Subfamily D Member 6 (CYP2D6) small molecule antagonists: luciferase reporter qHTS assay (AID 1671196). Further: nearly all actives have a fitted effect of over 50% in size. Further: potency means the concentration at half of the fitted maximal effect. The following applies: P450-Glo CYP2D6 enzyme assay, luciferin luminescence, 1 h; series mostly up to 115 µM. The method, boiled down:
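P450-Glo format: CYP2D6 converts a proluciferin substrate to luciferin in an NADPH-driven reaction lasting 1 h at room temperature. Light output, proportional to CYP2D6 activity, reflects interference by test chemicals.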
A general note: Reporter assays use an easily measured gene product as a stand-in for the process of interest.

Test [10] concerns the target Progesterone receptor (Homo sapiens) (UniProt P06401). Description: qHTS assay to identify small molecule antagonists of the progesterone receptor (PR) signaling pathway (AID 1346795; active means well fitted inhibition curve with a large enough effect in the signal ratio in the repeat runs, not every such curve was filed as active; the % refers to the signal ratio). The note with it: PR-UAS-bla HEK293T, beta-lactamase FRET ratio, 16 h; series mostly up to 92.4 µM. A digest of the protocol:
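Inhibition of R5020-induced (1 nM final) beta-lactamase reporter signal in PR-UAS-bla HEK293T cells was scored by FRET fluorescence after overnight (16 hr) compound treatment.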

Test [11] concerns the target Thyrotropin-releasing hormone receptor (Homo sapiens) (UniProt P34981). Description: qHTS assay to identify small molecule antagonists of the thyrotropin-releasing hormone receptor (TRHR) signaling pathway (AID 1346877; active means well fitted inhibition curve with a large enough effect in the repeat runs, not every such curve was filed as active). The following applies: TRHR-HEK293, TRH-induced calcium fluorescence, antagonist mode; series mostly up to 51.3 µM. A digest of the protocol: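 Cells (TRHR-HEK293) are plated and kept 18 h at 37 °C/5% CO2. A calcium-sensitive dye is added for 2 h, compound follows for 5 min at room temperature, and TRH is then given at 1 nM final.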

The target is the same in test [12]. Put plainly: qHTS assay to identify small molecule agonists of the thyrotropin-releasing hormone receptor (TRHR) signaling pathway (AID 1346891; calls by dose curve;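 further: HEK293 cells expressing TRHR with calcium dye readout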). The following applies: TRHR-HEK293 calcium fluorescence, agonist mode; series mostly up to 57.6 µM. A digest of the protocol:
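In 1536-format, 1500 TRHR-Hek293 cells per well grew 18 h, took up calcium dye for 2 h at 37 °C, received compound, and were read kinetically; 15-point titrations, triplicates.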

Test [13] in a line: Caspase-3/7 induction in CHO-K1 cells by small molecules, qHTS cell viability counter screen (AID 1346979). Further: nearly all actives have a fitted effect of over 35% in size. Further: potency means the concentration at half of the fitted maximal effect. The note with it: CellTiter-Fluor fluorescence, 17 h; series mostly up to 92.4 µM. A digest of the protocol: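 To flag cytotoxic compounds, treated CHO-K1 wild-type cells were given CellTiter-Fluor at 16hr and read fluorescently after 1hr at 37C; the caspase-3/7 luminescence was measured in these same wells.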

A short description of test [14]: Caspase-3/7 induction in CHO-K1 cells by small molecules, qHTS assay (AID 1346980). Further: nearly all actives have a fitted effect of over 15% in size. The note with it: CHO-K1 caspase-3/7 induction, Caspase-Glo luminescence, 17 h; series mostly up to 92.4 µM. A digest of the protocol: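 Wild-type cells were seeded at 1,500 per well and settled 5 hr at 37 C, 5% CO2, then exposed to DMSO-dissolved compounds for 17 hr. Caspase-Glo 3/7 reagent was added, and luminescence was read after 30min at room temperature.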

For test [15], the target named is Progesterone receptor (Homo sapiens) (UniProt P06401). Description: qHTS assay to identify small molecule agonists of the progesterone receptor (PR) signaling pathway (AID 1346784; calls by dose curve; further: nearly all actives have a fitted effect of over 30% in size). The following applies: PR-UAS-bla HEK293T, beta-lactamase FRET ratio, 16 h; series mostly up to 92.4 µM. The method, boiled down: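 Using charcoal-stripped serum (2%) to limit endogenous steroids, PR-UAS-bla HEK 293T cells received compounds for 16 hr at 37C after 6 hr plating; beta-lactamase FRET fluorescence was recorded following 2 hr substrate loading at room temperature.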

Test [16] in a line: Human pregnane X receptor (PXR) small molecule agonists, qHTS cell viability counter screen (AID 1346977). Further: nearly all actives have a fitted effect of over 50% in size. The following applies: PXR-Luc HepG2 viability, CellTiter-Fluor, 24 h; series mostly up to 92.4 µM. The method, boiled down:
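Readout is CellTiter-Fluor fluorescence from PXR-Luc HepG2 cells. Plated cells rested 5hr, then were treated with compounds for 24hr at 37C and 5% CO2, with reagent present during the last hour.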

The source of these data is PubChem BioAssay (Tox21).

A number with no mark means an inactive call. Records with an inconclusive call do not appear. Active and inactive are the calls of the source. Unless noted, the call rests on the fitted dose curve; in most records, active means well fitted curve in the direction sought with a large enough effect in the repeat runs; inconclusive means weak or mixed curves; inactive means no such curve, though single readings can be large; an effect the other way counts as inactive or inconclusive.

Thyrotropin-releasing hormone receptor (Homo sapiens), sequence (P34981 whole entry, looked up): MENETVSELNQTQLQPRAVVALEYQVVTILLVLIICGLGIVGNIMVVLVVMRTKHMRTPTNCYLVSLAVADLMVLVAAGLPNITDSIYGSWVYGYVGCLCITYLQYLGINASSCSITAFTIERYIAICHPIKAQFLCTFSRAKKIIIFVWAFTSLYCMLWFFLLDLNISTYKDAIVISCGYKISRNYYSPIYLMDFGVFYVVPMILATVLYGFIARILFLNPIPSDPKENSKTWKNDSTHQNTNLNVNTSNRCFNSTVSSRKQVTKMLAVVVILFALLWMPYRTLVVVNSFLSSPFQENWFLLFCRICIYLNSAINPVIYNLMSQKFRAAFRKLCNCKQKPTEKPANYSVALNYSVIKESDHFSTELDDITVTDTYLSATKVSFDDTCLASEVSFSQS
Cytochrome P450 2D6 (Homo sapiens), sequence (P10635 whole entry, looked up): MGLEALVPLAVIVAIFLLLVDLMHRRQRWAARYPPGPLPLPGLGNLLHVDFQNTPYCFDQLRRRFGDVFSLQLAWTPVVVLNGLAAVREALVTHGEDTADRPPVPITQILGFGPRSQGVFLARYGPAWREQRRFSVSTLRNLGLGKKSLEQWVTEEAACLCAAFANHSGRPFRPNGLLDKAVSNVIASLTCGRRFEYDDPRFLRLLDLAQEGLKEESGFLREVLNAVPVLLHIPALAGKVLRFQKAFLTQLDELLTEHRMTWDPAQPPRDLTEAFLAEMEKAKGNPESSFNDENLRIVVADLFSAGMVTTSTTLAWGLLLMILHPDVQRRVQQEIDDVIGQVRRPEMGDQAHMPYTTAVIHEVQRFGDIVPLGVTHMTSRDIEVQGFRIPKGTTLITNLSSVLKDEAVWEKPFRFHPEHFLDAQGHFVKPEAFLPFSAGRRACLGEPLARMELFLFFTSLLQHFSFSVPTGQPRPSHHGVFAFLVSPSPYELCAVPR
Progesterone receptor (Homo sapiens), sequence (P06401 whole entry, looked up): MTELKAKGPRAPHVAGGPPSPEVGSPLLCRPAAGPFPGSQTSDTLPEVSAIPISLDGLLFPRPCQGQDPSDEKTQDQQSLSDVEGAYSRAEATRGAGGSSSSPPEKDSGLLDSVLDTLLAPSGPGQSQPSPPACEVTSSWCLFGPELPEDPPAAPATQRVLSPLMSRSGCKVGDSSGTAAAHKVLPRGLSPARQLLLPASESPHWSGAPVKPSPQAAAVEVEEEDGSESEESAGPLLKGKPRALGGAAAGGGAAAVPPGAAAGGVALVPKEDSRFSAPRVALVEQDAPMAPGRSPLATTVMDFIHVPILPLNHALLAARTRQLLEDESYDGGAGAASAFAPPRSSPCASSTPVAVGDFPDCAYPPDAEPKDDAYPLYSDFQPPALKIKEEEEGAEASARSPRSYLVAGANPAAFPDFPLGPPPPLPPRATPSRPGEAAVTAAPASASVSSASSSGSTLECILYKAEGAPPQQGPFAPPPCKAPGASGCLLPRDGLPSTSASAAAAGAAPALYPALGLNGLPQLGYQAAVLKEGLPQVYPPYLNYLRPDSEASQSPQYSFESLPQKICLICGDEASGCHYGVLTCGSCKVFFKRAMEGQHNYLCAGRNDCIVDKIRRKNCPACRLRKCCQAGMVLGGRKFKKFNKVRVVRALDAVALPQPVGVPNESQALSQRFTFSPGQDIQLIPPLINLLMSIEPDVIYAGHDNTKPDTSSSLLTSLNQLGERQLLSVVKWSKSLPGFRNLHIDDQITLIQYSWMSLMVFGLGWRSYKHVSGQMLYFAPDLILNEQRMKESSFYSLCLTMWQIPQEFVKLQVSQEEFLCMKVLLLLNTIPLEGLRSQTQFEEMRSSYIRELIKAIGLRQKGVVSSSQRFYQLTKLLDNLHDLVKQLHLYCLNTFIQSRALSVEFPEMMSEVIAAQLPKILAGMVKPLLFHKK
Nuclear receptor subfamily 1 group I member 2 (Homo sapiens), sequence (O75469 whole entry, looked up): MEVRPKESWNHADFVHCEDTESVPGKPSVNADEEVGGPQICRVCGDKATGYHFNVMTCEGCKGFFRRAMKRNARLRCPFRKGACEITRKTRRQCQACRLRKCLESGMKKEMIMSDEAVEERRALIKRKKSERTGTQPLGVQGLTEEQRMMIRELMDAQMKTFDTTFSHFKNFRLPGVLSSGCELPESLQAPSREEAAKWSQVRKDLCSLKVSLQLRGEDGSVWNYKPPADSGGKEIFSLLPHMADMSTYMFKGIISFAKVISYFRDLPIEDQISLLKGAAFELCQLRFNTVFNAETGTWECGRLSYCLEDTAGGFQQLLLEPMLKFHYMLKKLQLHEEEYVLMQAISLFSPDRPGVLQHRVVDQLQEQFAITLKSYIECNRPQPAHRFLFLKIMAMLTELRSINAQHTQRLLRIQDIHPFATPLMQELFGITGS

`C[C@@H]1C[C@H]2[C@@H]3CCC4=CC(=O)C=C[C@]4(C)[C@@]3(F)[C@@H](O)C[C@]2(C)[C@@]1(O)C(=O)COC(=O)c1ccncc1`: the Potency result in test [1], in test [2], in [3], in test [5], in test [6] and in test [7] was “inactive” each time. Further, the result in test [4] was inactive. In addition, the Potency was 1.33 µM (active) in test [8] and 11 µM (active) in [9].
Consider `COc1cc(C(=O)OCCCN2CCCN(CCCOC(=O)c3cc(OC)c(OC)c(OC)c3)CC2)cc(OC)c1OC`, for which the Potency result in test [10], in test [1], in [2], in [3], in test [5] and in [12] was “inactive” throughout. In addition, the Potency result in test [6] and in test [14] was “inactive” in each case. Also, the compound was classed as inactive in test [4] and in [11]. The Potency in [13] was 23.7 µM (active); in test [7], 26.6 µM (active); in test [8] it was 29.8 µM (active).
For the compound `CCO[Si](CCCCl)(OCC)OCC`, the Potency result in [15], in [3], in [5], in test [12], in test [13] and in test [14] was “inactive” in each case. Further, the Potency entry in [7] and in test [8] was “inactive” in each case. The result in [4] and in test [11] was inactive. Besides, in [9], the Potency was 22.3 µM (active).
As to `CN(C)c1ccc(CCO)cc1`, the Potency result in [15], in test [2], in [3], in test [5], in test [6] and in test [13] was “inactive” in each case. In addition, the Potency result in test [14], in test [7] and in [8] was “inactive” each time. Besides, the call in test [4] was inactive.
`CCCCOC(=O)CCCCCCCC(=O)OCCCC`: the Potency entry in [1], in test [2], in test [3], in test [5], in test [6] and in test [13] was “inactive” in each case. In addition, the Potency result in [14], in test [7], in [8] and in [9] was “inactive” throughout. Further, in [4], the compound was called inactive.
As to `C=CC(=O)OCCOCCOC(=O)C=C`, the Potency result in [5], in test [12], in [6], in test [8] and in test [9] was “inactive” each time. For the same compound, the outcome in test [11] was inactive. Also, the Potency in [13] was 15.4 µM (active); in test [7], 61.4 µM (active).
As for `Nc1cc(C(=O)O)c(O)c(S(=O)(=O)O)c1`, the Potency entry in test [1], in [3], in test [5], in [12], in test [16] and in [6] was “inactive” in each case. The Potency entry in [14] and in test [7] was “inactive” each time. The compound was called inactive in test [4] and in [11]. Besides, the Potency in test [9] was 35.1 µM (active).
Regarding `O=C(Nc1ccccc1)c1ccccc1O`, the Potency entry in test [1], in [5], in test [12], in [6] and in test [14] was “inactive” throughout. The result in test [4] and in [11] was inactive. Moreover, the Potency in test [8] was 6.86 µM (active); in test [9], 35.6 µM (active).
